# Among all 16,000 compounds or so, about 5,800 (36%) were called active. Not shown: some 23% with an inconclusive outcome. The list shows a part of the results. Unmarked numbers belong to inactive results. The call rests on the fitted dose curve; in most records, active means well fitted curve in the direction sought with a large enough effect; inconclusive means small, poorly fitted or top-dose-only effect, or effect the other way; inactive means no such curve, though single readings can be large or run the other way.
# Target: Cytochrome P450 2C19 (Homo sapiens) (UniProt P33261)
# Test: Cytochrome panel assay with activity outcomes
# Settings: recombinant CYP, pro-luciferin dealkylation, luminescence, p450-cyp2c19; series mostly up to 57.1 µM; activity, negative = inhibition: at the top concentration
# On the % scale 0 is the no-effect control and ±100 the full control effect.
# Cytochrome P450 2C19 (Homo sapiens), sequence (P33261 whole entry, looked up): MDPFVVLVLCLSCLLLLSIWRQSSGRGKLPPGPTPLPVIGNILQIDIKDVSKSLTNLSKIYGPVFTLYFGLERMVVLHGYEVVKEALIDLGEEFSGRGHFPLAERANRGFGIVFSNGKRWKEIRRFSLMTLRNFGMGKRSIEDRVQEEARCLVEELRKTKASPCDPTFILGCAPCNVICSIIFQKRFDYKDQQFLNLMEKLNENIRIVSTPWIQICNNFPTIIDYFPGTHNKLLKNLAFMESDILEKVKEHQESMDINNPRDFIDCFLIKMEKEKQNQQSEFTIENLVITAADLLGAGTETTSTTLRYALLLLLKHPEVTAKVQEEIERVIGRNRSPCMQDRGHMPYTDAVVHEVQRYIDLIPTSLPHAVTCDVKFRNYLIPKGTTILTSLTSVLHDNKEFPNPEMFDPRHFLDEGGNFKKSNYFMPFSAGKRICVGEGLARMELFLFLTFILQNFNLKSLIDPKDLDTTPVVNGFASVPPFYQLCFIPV
Structure (SMILES),AC50,"activity, negative = inhibition"
COc1ccc2[nH]cc(C3=CCNCC3)c2c1,,-31.5%
O=C(Oc1ccccc1)N1CCC[C@@]2(CCN(C(c3ccccc3)c3ccccc3)C2)C1,inactive,
CCCCc1nc2ccccc2c(=O)n1-c1ccc(Cl)cc1[N+](=O)[O-],,18.7%
c1ccc2c(c1)Sc1ccccc1N2C[C@H]1CN2CCC1CC2,,38.1% [at 11.4 µM]
C[C@@]12CC(=O)[C@H]3[C@@H](CCC4=CC(=O)CC[C@]43C)[C@H]1CCC2=O,,-3.49% [at 25.6 µM]
CN(N=O)C(=O)N[C@H]1C(O)OC(CO)[C@@H](O)[C@H]1O (some centres not stated),7.94 µM (active),
C[N+]1(C)C2CC[C@H]1CC(OC(=O)[C@@H](CO)c1ccccc1)C2 (some centres not stated),,14.6% [at 11.4 µM]
Oc1ccc2c3c1O[C@H]1c4[nH]c5c(c4C[C@@]4(O)[C@@H](C2)N(CC2CC2)CC[C@]314)C[C@]1(O)[C@H]2Cc3ccc(O)c4c3[C@@]1(CCN2CC1CC1)[C@@H]5O4,,-41.7%
CC[C@@]1(O)C(=O)OCc2c1cc1n(c2=O)Cc2cc3c(NC(=O)CN)cccc3nc2-1,,11.8% [at 11.4 µM]
O=C(c1ccccc1F)c1cn(Cc2ccccc2)c2ccccc12,1.26 µM (active),
CP(=O)(O)C1=CCNCC1,,-20.7%
O=C(Oc1ccccc1)N1CCC2(CCN(Cc3ccncc3)CC2)CC1,,-28.1%
CCOC(=O)C1=C(C)OC(N)=C(C#N)C12C(=O)N(C)c1ccccc12 (configuration not stated),28.2 µM (active),
CC1(C)[C@@H]2CC[C@]1(C)CN(CCC[N+](C)(C)C)C2,,6.07% [at 11.4 µM]
Fc1ccccc1CCNCc1cccc(Cl)c1Cl,0.631 µM (active),
COc1c2c(cc3c1OCO3)CCN(C)C2,,-28.1% [at 25.6 µM]
CC(=O)OCC1=C(C(=O)O)N2C(=O)[C@@H](N)[C@@H]2SC1,,12.6% [at 25.6 µM]
N=C(N)c1ccc(-c2ccc(-c3ccc(C(=N)N)cc3)o2)cc1,,37% [at 11.4 µM]
COc1cc(C=C(C#N)C#N)cc(O)c1O,,13.5%
O=C(O)[C@@H](O)[C@@H](O)[C@@H]1[O][Sb][O][C@@H]1CO,,21.2% [at 11.4 µM]
CS(=N)(=O)CC[C@H](N)P(=O)(O)O (some centres not stated),,2.48% [at 11.4 µM]

Structure (SMILES),AC50,"activity, negative = inhibition"
c1ccc2c([C@@H]3CCN(CCN4CCOCC4)C3)c[nH]c2c1,,23.2% [at 11.4 µM]
O=C1OC(=O)[C@@H]2[C@@H]1[C@@H]1CC[C@H]2O1,,12.7%
NCc1cc(=O)[nH]o1,,-23.7%
O=[N+]([O-])c1ccc(S(=O)(=O)Cc2ccccc2)c([N+](=O)[O-])c1,2 µM (active),
COc1ccc2[nH]c3c(c2c1)CCNC3,,0.139%
C[C@@H](COc1ccccc1)N(CCCl)Cc1ccccc1,10 µM (active),
Cc1cc(Cc2cc(C)c(N)cc2N)c(N)cc1N,,-42.7% [at 11.4 µM]
CNC[C@H](O)c1ccc(O)c(OC)c1,,19.3% [at 25.6 µM]
NC(N)=NCCN=C(N)N,,-3.51% [at 11.4 µM]
CCCC(=O)Nc1ccc(N2CCN(CC)CC2)c(Cl)c1,,-15.6%
Clc1cnc(Oc2ccc(Oc3ncc(Cl)cc3Cl)cc2)c(Cl)c1,,-18.5%
CCN1C[C@]2(C)CC[C@H](O)[C@@]34[C@@H]5CC6[C@@H](OC)C[C@@](O)([C@@H]5[C@@H]6O)[C@H](C[C@@H]23)[C@H]14,,12.6% [at 25.6 µM]
CCNC(=O)[C@@H]1O[C@@H](n2cnc3c(N)ncnc32)[C@H](O)[C@H]1O,,-29.8%
NCCP(=O)(O)O,,26% [at 11.4 µM]
O=C(CCN1CC2CCC(CC2)C1)c1cccs1,,-19% [at 11.4 µM]
COc1ccc(C2SCC(=O)Nc3c2c(C)nn3-c2ccccc2)cc1OC (configuration not stated),10 µM (active),
CN=C(NC#N)NCCSCc1nc[nH]c1C,31.6 µM (active),
COc1cc(-c2ccc(=O)[nH]n2)ccc1OC(F)F,15.8 µM (active),
CC(C)CCn1c(N)c(C(=O)NCc2cccs2)c2nc3ccccc3nc21,2.51 µM (active),
CSC([N-]/N=C/c1cccc(C)n1)=[S]=[Cu].CS[C@H]([S-])[N-]/N=C/c1cccc(C)n1,0.2 µM (active),
COc1ccc(Cn2c(N)c(C(=O)NCc3ccco3)c3nc4ccccc4nc32)cc1,2.51 µM (active),
